# Reference: the supplement of paper PMC12819154, “High-throughput peptide-centric local stability assay extends protein–ligand identification to membrane proteins, tissues and bacteria” (Nature Structural & Molecular Biology, 2025)
# Compound: CN[C@@H]1C[C@H]2O[C@@](C)([C@@H]1OC)n1c3ccccc3c3c4c(c5c6ccccc6n2c5c31)C(=O)NC4 [staurosporine]
# Assay: log2 fold change of tryptic peptide abundance, ligand vs vehicle (limited proteolysis) (log2 ratio); higher = more trypsin-susceptible (destabilized)
# Details: ligand concentration: 20 uM; sample: K562 cleared lysate; digestion: 4 min, 22 C (HT-PELSA RT4min, Orbitrap Astral)
# UniProt Q02750, sequence (Q02750 whole entry): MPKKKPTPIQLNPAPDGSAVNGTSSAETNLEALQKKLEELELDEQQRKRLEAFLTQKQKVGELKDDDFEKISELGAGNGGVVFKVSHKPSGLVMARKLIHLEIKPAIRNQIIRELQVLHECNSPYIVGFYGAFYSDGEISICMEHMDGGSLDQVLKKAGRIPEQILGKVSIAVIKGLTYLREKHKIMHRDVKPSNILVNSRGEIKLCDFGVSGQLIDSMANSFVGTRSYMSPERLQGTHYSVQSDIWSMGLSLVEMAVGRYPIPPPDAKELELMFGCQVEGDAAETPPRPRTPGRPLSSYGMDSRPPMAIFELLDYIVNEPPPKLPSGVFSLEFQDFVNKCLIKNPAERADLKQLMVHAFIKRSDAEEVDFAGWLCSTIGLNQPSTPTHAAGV
# UniProt Q9UL54, sequence (Q9UL54 whole entry): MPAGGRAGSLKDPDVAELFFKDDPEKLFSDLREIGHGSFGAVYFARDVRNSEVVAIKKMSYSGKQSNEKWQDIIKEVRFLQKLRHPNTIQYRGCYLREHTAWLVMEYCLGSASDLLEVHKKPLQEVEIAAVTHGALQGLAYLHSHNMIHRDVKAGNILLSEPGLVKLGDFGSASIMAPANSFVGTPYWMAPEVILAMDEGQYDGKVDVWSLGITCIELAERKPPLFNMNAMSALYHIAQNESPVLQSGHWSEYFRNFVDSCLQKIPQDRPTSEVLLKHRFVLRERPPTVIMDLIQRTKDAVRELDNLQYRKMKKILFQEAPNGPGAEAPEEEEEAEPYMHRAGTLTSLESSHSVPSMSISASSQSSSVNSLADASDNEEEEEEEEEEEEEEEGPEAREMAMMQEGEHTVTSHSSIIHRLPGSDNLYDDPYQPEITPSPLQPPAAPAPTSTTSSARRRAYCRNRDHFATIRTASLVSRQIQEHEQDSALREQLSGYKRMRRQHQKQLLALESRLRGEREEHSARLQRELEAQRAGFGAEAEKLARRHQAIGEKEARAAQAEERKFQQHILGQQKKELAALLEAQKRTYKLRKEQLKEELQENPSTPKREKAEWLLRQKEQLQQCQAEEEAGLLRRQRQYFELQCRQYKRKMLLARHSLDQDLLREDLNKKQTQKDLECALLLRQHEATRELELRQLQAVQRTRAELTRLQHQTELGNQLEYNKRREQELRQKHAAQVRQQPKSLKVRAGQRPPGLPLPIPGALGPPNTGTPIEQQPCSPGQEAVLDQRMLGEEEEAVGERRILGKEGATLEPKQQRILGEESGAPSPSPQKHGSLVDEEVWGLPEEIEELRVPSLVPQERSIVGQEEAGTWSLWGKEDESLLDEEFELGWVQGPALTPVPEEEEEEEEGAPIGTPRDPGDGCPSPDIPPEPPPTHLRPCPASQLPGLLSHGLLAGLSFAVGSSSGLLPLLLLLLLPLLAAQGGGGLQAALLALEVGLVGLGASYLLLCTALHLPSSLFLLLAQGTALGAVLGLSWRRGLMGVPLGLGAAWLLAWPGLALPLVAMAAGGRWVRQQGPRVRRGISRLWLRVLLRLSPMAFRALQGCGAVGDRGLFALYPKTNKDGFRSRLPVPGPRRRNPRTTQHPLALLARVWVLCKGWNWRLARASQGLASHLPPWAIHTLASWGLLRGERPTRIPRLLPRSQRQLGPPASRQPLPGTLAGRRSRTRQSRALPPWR
# UniProt Q13555, sequence (Q13555 whole entry): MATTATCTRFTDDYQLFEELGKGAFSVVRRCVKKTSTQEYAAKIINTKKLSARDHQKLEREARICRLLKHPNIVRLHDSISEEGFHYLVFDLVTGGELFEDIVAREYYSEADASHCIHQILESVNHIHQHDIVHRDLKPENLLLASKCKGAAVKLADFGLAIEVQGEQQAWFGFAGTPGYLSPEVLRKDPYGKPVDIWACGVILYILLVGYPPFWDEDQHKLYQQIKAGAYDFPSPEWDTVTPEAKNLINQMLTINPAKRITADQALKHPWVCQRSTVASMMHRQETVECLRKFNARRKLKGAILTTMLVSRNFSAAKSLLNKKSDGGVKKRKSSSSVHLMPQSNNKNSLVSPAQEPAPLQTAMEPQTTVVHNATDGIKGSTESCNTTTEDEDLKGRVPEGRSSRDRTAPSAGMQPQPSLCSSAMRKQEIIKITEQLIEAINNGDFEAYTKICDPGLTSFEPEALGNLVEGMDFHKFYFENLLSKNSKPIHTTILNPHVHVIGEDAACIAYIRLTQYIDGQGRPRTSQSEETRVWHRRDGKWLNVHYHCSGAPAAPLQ
# UniProt P06493, sequence (P06493 whole entry, looked up): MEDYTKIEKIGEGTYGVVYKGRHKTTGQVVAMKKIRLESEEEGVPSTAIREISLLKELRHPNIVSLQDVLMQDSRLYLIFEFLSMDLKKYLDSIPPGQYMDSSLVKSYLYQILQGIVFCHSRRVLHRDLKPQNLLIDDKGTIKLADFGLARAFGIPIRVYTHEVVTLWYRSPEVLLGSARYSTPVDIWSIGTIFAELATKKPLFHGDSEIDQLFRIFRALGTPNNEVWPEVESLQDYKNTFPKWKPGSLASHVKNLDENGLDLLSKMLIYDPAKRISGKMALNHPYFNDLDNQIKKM
# UniProt Q8IYT8, sequence (Q8IYT8 whole entry): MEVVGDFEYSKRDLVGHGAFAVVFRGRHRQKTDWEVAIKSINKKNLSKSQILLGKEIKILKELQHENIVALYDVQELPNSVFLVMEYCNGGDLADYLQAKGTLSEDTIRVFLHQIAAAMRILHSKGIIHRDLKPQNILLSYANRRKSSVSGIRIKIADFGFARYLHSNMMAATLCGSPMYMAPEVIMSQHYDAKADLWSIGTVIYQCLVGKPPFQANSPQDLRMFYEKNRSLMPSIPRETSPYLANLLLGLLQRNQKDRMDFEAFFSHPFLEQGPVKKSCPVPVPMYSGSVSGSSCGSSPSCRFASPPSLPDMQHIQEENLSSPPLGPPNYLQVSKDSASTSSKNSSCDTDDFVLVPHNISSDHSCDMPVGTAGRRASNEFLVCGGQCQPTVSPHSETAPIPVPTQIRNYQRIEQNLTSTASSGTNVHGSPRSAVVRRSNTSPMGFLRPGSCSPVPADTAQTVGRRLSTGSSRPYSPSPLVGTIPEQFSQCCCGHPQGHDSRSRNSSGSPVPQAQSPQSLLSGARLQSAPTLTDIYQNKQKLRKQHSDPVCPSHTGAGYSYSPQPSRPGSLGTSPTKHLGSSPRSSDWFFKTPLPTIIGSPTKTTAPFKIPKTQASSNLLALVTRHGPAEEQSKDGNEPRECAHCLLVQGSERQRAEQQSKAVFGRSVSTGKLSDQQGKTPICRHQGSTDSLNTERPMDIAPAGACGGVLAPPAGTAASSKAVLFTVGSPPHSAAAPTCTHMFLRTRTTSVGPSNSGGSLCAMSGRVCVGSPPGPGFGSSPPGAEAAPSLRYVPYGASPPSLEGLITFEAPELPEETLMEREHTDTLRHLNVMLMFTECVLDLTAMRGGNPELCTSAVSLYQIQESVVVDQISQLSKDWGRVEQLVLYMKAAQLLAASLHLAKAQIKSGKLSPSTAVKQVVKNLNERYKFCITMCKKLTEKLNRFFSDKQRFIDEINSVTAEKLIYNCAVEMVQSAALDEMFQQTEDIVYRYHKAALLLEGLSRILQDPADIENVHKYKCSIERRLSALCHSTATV
# UniProt Q02040, sequence (Q02040 whole entry): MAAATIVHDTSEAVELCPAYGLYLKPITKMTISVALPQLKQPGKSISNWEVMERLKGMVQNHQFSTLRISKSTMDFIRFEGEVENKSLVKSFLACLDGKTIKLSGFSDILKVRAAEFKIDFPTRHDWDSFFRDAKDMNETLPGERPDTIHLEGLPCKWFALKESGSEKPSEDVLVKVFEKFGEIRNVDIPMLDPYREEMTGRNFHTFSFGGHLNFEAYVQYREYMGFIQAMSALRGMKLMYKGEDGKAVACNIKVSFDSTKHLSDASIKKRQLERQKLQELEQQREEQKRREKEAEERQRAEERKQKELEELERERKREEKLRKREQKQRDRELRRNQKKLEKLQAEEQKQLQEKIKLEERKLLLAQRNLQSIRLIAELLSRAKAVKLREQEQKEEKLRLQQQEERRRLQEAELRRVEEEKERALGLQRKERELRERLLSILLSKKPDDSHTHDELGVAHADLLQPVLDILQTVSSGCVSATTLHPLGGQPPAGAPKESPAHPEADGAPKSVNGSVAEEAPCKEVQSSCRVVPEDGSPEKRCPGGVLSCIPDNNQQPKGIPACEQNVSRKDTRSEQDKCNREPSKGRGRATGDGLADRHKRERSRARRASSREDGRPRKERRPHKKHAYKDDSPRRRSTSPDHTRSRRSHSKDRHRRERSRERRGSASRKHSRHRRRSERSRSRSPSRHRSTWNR
# UniProt Q9UHD2, sequence (Q9UHD2 whole entry): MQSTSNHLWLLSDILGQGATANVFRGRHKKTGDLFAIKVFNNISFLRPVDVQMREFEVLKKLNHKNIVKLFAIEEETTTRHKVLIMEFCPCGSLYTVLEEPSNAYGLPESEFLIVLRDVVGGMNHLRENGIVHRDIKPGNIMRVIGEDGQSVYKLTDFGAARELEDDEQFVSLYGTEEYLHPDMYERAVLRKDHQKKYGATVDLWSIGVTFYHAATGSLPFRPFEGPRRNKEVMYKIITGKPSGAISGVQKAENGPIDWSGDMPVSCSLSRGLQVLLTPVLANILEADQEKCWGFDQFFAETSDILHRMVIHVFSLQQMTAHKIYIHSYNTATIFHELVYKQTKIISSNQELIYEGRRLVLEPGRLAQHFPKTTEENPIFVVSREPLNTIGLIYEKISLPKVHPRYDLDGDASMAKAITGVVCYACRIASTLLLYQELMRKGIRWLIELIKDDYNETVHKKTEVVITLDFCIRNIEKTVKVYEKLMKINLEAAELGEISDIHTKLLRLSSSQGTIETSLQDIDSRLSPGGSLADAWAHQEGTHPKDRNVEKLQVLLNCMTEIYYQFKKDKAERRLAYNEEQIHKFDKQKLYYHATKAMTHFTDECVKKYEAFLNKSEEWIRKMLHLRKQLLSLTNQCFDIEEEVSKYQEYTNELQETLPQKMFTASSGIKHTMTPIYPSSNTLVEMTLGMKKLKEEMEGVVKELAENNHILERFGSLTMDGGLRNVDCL
row,Target,log2 fold change
1,"CDKL1 (peptide sequence: LCDFGFAR, peptide start residue: 693) (UniProt Q00532)",-0.936
2,"UniProt Q96G28 (peptide sequence: NIEMQLQAIR, peptide start residue: 117)",0.282
3,"IRAK4 (peptide sequence: MGEGGFGVVYK, peptide start residue: 192) (UniProt Q9NWZ3)",-2.25
4,"UniProt Q02750 (peptide sequence: SYMSPER, peptide start residue: 228)",3.08
5,"CAD (peptide sequence: FLSSAAAVSKEHPVVISK, peptide start residue: 1110) (UniProt P27708)",-0.418
6,"PRKAR2B (peptide sequence: CVGNYDNR, peptide start residue: 211) (UniProt P31323)",0.866
7,"UniProt Q13131 (peptide sequence: VGKHELTGHK, peptide start residue: 43)",-5
8,"PRDX1 (peptide sequence: KQGGLGPMNIPLVSDPKR, peptide start residue: 93) (UniProt Q06830)",0.253
9,"NEK9 (peptide sequence: TLNIFLTK, peptide start residue: 179) (UniProt Q8TD19)",-0.436
10,"ULK2 (peptide sequence: IADFGFAR, peptide start residue: 163) (UniProt Q8IYT8)",-1.68
11,"UniProt Q02040 (peptide sequence: STMDFIR, peptide start residue: 72)",0.414
12,"FER (peptide sequence: NCLVGENNVLK, peptide start residue: 689) (UniProt P16591)",-0.84
13,"TBK1 (peptide sequence: VIGEDGQSVYK, peptide start residue: 144) (UniProt Q9UHD2)",-1.75
14,"UniProt P19784 (peptide sequence: HLVSPEALDLLDKLLR, peptide start residue: 292)",-2.25
15,"RBM34 (peptide sequence: NGAQIADGFR, peptide start residue: 263) (UniProt P42696)",0.437
16,"QDPR (peptide sequence: EGGLLTLAGAK, peptide start residue: 128) (UniProt P09417)",0.635
17,"PIK3CB (peptide sequence: VFGEDSVGVIFK, peptide start residue: 794) (UniProt P42338)",-0.385
18,"TAOK3 (peptide sequence: VLIDLIQR, peptide start residue: 285) (UniProt Q9H2K8)",-1.49
19,"CDKN1C (peptide sequence: SLFGPVDHEELSR, peptide start residue: 32) (UniProt P49918)",1.39
20,"UniProt P06493 (peptide sequence: HPNIVSLQDVLMQDSR, peptide start residue: 60)",-1.19
21,"UniProt O14920 (peptide sequence: AAMMNLLR, peptide start residue: 453)",0.5
22,"CAMK2G (peptide sequence: GAILTTMLVSR, peptide start residue: 302) (UniProt Q13555)",-1.14
23,"HBG2 (peptide sequence: MVTGVASALSSR, peptide start residue: 134) (UniProt P69892)",0.206
24,"TAOK2 (peptide sequence: ERPPTVIMDLIQR, peptide start residue: 284) (UniProt Q9UL54)",-2.3
25,"PRKACB (peptide sequence: QIEHTLNEK, peptide start residue: 85) (UniProt P22694)",1.81
26,"GTSE1 (peptide sequence: SIPGAAEKPK, peptide start residue: 228) (UniProt Q9NYZ3)",0.58
27,"IARS (peptide sequence: AVPSWFVR, peptide start residue: 411) (UniProt P41252)",0.326
28,"EIF4A3 (peptide sequence: ETQALILAPTR, peptide start residue: 106) (UniProt P38919)",0.375
29,"UniProt P19525 (peptide sequence: IGDFGLVTSLK, peptide start residue: 430)",-1.42
